Laboratory results as given in PubChem BioAssay (NCATS).
Where “and” joins values, the source holds several entries; their conditions need not be identical. Equal values may be shown once. Inconclusive results are not listed. Some compounds were tested as several samples or in several runs, with calls that do not always agree. Calls of active or inactive are those of the source. The call rests on the fitted dose curve; in most records, active means well fitted curve in the direction sought with a large enough effect; inconclusive means small, poorly fitted or top-dose-only effect, or another doubt; inactive means no such curve, though single readings can be large; an effect the other way counts as inactive or inconclusive.

What was measured:
[1] = P-glycoprotein substrates identified in KB-8-5-11 adenocarcinoma cell line, qHTS therapeutic library screen (AID 1346987); further: nearly all actives have a fitted effect of over 65% in size; further: potency means the concentration at half of the fitted maximal effect
How it was run: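 In this qHTS, P-gp-rich KB-8-5-11 cells received library compounds across a concentration range. Viability was quantified by luminescence after 72 h at 37 degree C.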

[2] = NS1 protein of Zika virus - qHTS assay to identify small molecule inhibitors in human HEK 293 cells (AID 1347053); further: nearly all actives have a fitted effect of over 55% in size; further: potency means the concentration at half of the fitted maximal effect
How it was run: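 Readout was TR-FRET using paired anti-NS1 antibodies after 24 h infection of HEK 293 cells with ZIKV MR766 (MOI = 0.5). Compound preceded virus by 1 h; reduced signal reflects lower NS1 expression.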

[3] = qHTS of pediatric cancer cell lines to identify multiple opportunities for drug repurposing: Primary screen for TC32 cells (AID 1347089); further: nearly all actives have a fitted effect of over 60% in size
How it was run: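 In the primary qHTS, MIPE compounds were tested at 11 concentrations (0.78 nM to 46 µM) and NPC compounds at 8 (0.59 nM to 46 µM) on TC32 cells for 48 h. CellTiter-Glo luminescence gave viability.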

[4] = qHTS of pediatric cancer cell lines to identify multiple opportunities for drug repurposing: Primary screen for SJ-GBM2 cells (AID 1347091); further: potency means the concentration at half of the fitted maximal effect
How it was run: (§1)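 Viability measured as metabolically active cells via CellTiter-Glo luminescence following 48 hours of compound exposure, 11-point dilutions in confirmatory testing. 500-1,000 cells/well plated 5 hours before dosing; controls were DMSO and 2.3 µM bortezomib.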

[5] = qHTS of pediatric cancer cell lines to identify multiple opportunities for drug repurposing: Primary screen for SK-N-MC cells (AID 1347093); further: potency means the concentration at half of the fitted maximal effect
How it was run: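 Metabolically active cells were quantified by ATP-dependent luminescence (CellTiter-Glo, 15 min at room temperature) following 48 h treatment. Cells had been plated at 500-1,000 per well and settled for 5 h beforehand.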

[6] = qHTS of pediatric cancer cell lines to identify multiple opportunities for drug repurposing: Primary screen for BT-37 cells (AID 1347094); further: potency means the concentration at half of the fitted maximal effect
How it was run: (§2)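 Cells plated at 500-1,000/well in growth medium, compounds added after 5 h. MIPE tested at 11 points (from 0.78 nM), NPC at 8 points (from 0.59 nM). CellTiter-Glo luminescence after 48 h; concentration-response curves from primary screen.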

[7] = qHTS of pediatric cancer cell lines to identify multiple opportunities for drug repurposing: Primary screen for NB-EBc1 cells (AID 1347095); further: potency means the concentration at half of the fitted maximal effect
How it was run: as §2

[8] = qHTS of pediatric cancer cell lines to identify multiple opportunities for drug repurposing: Primary screen for Saos-2 cells (AID 1347097); further: nearly all actives have a fitted effect of over 40% in size; further: potency means the concentration at half of the fitted maximal effect
How it was run: as §2

[9] = qHTS of pediatric cancer cell lines to identify multiple opportunities for drug repurposing: Primary screen for SK-N-SH cells (AID 1347098); further: nearly all actives have a fitted effect of over 65% in size; further: potency means the concentration at half of the fitted maximal effect
How it was run: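 Cells (500-1,000/well) rested 5 h, then received compounds for 48 h; metabolically active cells were measured by CellTiter-Glo luminescence. Final concentrations spanned up to 46 µM (MIPE, 11-point) or 0.59 nM-46 µM (NPC, 8-point) in primary screens, 11-point in follow-ups.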

[10] = qHTS of pediatric cancer cell lines to identify multiple opportunities for drug repurposing: Primary screen for A673 cells (AID 1347092); further: nearly all actives have a fitted effect of over 45% in size; further: potency means the concentration at half of the fitted maximal effect
How it was run: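 48 h compound exposure, A673, 500-1,000 cells/well, 37 degrees C/5% CO2. MIPE: 11-point, 0.78 nM-46 µM; NPC: 8-point, 0.59 nM-46 µM (final). Readout CellTiter-Glo luminescence after 15 min RT.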

[11] = qHTS of pediatric cancer cell lines to identify multiple opportunities for drug repurposing: Primary screen for U-2 OS cells (AID 1347096); further: nearly all actives have a fitted effect of over 50% in size
How it was run: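 Viability after 48 h compound treatment at 37C, 500-1,000 cells/well, read as ATP luminescence with CellTiter-Glo. Primary screens used 11-point (MIPE, 0.78 nM-46 µM) or 8-point (NPC, 0.59 nM-46 µM) final concentrations; follow-up screens used 11-point dilutions.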

[12] = qHTS of pediatric cancer cell lines to identify multiple opportunities for drug repurposing: Primary screen for DAOY cells (AID 1347090); further: nearly all actives have a fitted effect of over 55% in size; further: potency means the concentration at half of the fitted maximal effect
How it was run: as §1

Measured: Potency

CCCCC[C@H](O)C=C[C@H]1[C@H](O)CC(=O)[C@H]1CCCCCCC(=O)O
not listed: [10] | [11] | [12]
inactive: all other assays above

COc1cc([C@H]2Oc3cc([C@H]4Oc5cc(O)cc(O)c5C(=O)[C@H]4O)ccc3O[C@H]2CO)ccc1O
inactive: [1] | [2] | [3] | [6] | [11] | [8]
active: [10] 23.5 µM | [5] 20.9 µM

O=C(Nc1ccc(OC(F)(F)F)cc1)c1sccc1NCc1ccnc2ccccc12
inactive: [1] | [2] | [3] | [4] | [7] | [11]
active: [5] 26.4 µM | [8] 18.7 µM

N#CC(=C1Nc2ccccc2S1)c1ccnc(OCc2ccc(CN3CCOCC3)cc2)n1
inactive: [1] | [2]
active: [12] 0.0093 µM | [4] 3.32 µM | [10] 0.0235 µM | [5] 0.0053 µM | [7] 0.526 µM | [8] 0.0148 µM | [9] 0.482 µM

CC(C)CNc1ccnc(NCc2csc(-c3ccccc3)n2)n1
inactive: [11]
active: [1] 18.7 µM and 10.3 µM | [2] 26.4 µM | [12] 18.7 µM | [10] 11.8 µM | [5] 10.5 µM | [6] 24.3 µM

CN1c2ccccc2C(=O)N2CCc3c([nH]c4ccccc34)C21 (configuration not stated)
inactive: [3] | [12] | [4] | [6] | [7] | [11]
active: [5] 10.5 µM
inactive and 1.84 µM (active): [1]

C#C[C@]1(O)CC[C@H]2[C@H]3CCc4cc(OC)ccc4[C@H]3CC[C@@]21C
active: [10] 18.7 µM | [5] 20.9 µM
not listed: [2] | [9] | [12]
inactive: all other assays above

CN1CCC(COc2cnc(-c3cccc(Cn4nc(-c5cccc(C#N)c5)ccc4=O)c3)nc2)CC1
inactive: [3] | [6] | [11] | [8]
inactive and 16.4 µM (active): [1]
active: [4] 0.0083 µM | [10] 0.148 µM | [5] 0.148 µM | [9] 24.1 µM

CNC(=O)c1c(-c2ccc(F)cc2)oc2cc(N(CCO)S(C)(=O)=O)c(C3CC3)cc12
inactive: [1] | [2]
active: [10] 23.5 µM | [8] 16.6 µM

O[C@@H](COc1cccc2ncccc12)CN1CCN(C2c3ccccc3[C@@H]3[C@H](c4ccccc42)C3(F)F)CC1 (some centres not stated)
active: [12] 11.8 µM | [4] 3.35 µM | [10] 14.8 µM | [5] 9.35 µM | [7] 4.73 µM | [9] 15.2 µM
inactive: [1] | [3]

CC(C)=CCCC(C)=CCCC(C)=CCCC(C)=CCCC(C)=CCCC(C)=CCCC(C)=CCCC(C)=CCCC(C)=CCO
not listed: [2]
inactive: all other assays above

NC1(C(=O)N[C@@H](CCO)c2ccc(Cl)cc2)CCN(c2ncnc3[nH]ccc23)CC1
active: [12] 14.8 µM | [10] 18.7 µM | [5] 0.372 µM | [7] 5.26 µM | [8] 5.9 µM | [9] 30.4 µM
inactive: [1] | [2]

O=C1C(CCC(O)c2ccc(F)cc2)C(c2ccc(O)cc2)N1c1ccc(F)cc1 (configuration not stated)
not listed: [2] | [10]
inactive: all other assays above

CCCCCCOC(=O)N=C(N)c1ccc(NCc2nc3cc(C(=O)N(CCC(=O)OCC)c4ccccn4)ccc3n2C)cc1
active: [4] 18.7 µM | [10] 14.8 µM | [5] 29.6 µM
inactive: [1] | [3] | [12] | [11] | [9]

Cn1cc(-c2ccc3nnc(Sc4ccc5ncccc5c4)n3n2)cn1
inactive: [1] | [3] | [6] | [7] | [11] | [9]
active: [12] 11.8 µM | [4] 0.0118 µM

COc1ccc2c(c1)CC[C@H]1[C@@H]2CC[C@]2(C)[C@@H](NCCCCCCN3C(=O)C=CC3=O)CC[C@H]12
not listed: [2] | [8] | [9]
inactive: all other assays above

CCOC(=O)[C@@H](N)CCC(=O)N[C@@H](CSCc1ccccc1)C(=O)N[C@@H](C(=O)OCC)c1ccccc1
not listed: [2] | [5] | [10]
inactive: all other assays above

COc1ccnc(CS(=O)c2nc3ccc(OC(F)F)cc3[nH]2)c1OC (configuration not stated)
not listed: [2] | [5]
inactive: all other assays above
